Source: PubChem BioAssay (NCI)
Compounds without any hit were thinned out: in the full panel of roughly 83,000, 20% have a hit.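 96-well plates, one dose, 48 hours. Percent growth reported; active if below 10.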 Active and inactive are the calls of the source.

Columns and labels:
Test in all cases: NCI-60 one-dose screen, 48 h (100 = growth as untreated, 0 = no growth, -100 = all killed)
Conditions in all cases: 10 µM
HT29 colon = test system: HT29 colon
SNB-75 CNS = test system: SNB-75 CNS
SNB-19 CNS = test system: SNB-19 CNS
U251 CNS = test system: U251 CNS
PC-3 prostate = test system: PC-3 prostate
SK-MEL-5 melanoma = test system: SK-MEL-5 melanoma
UACC-62 melanoma = test system: UACC-62 melanoma
LOX IMVI melanoma = test system: LOX IMVI melanoma
SK-MEL-28 melanoma = test system: SK-MEL-28 melanoma
SK-MEL-2 melanoma = test system: SK-MEL-2 melanoma

Measured: growth

COc1ccc(-c2nn(-c3cccc(NC(=O)Nc4cccc(C(F)(F)F)c4)c3)cc2-c2ccncc2)cc1Cl
active: HT29 colon 2.94% | U251 CNS -25.2% | PC-3 prostate 3.59% | SK-MEL-5 melanoma 2.68% | UACC-62 melanoma -21.5%
inactive: SNB-75 CNS 21.5% | SNB-19 CNS 37.1% | LOX IMVI melanoma 22.6% | SK-MEL-28 melanoma 15.6%

N#CC1=C(Nc2ccccc2Cl)SC(c2ccccc2O)NC1=O (centres undefined)
inactive: HT29 colon 112% | SNB-75 CNS 103% | SNB-19 CNS 111% | U251 CNS 104% | PC-3 prostate 96.7% | SK-MEL-5 melanoma 103% | UACC-62 melanoma 103% | LOX IMVI melanoma 97.5% | SK-MEL-28 melanoma 109% | SK-MEL-2 melanoma 114%

CC/C(=C(/c1ccc(OCCN(C)C)cc1)c1ccc(OC(=O)CCCCC(=O)c2c(C)[nH]c(/C=C3\N=C(c4ccc[nH]4)C=C3OC)c2C)cc1)c1ccccc1
inactive: HT29 colon 14.3% | SNB-75 CNS 42.3% | SNB-19 CNS 91.8% | U251 CNS 43.5% | PC-3 prostate 42.3% | SK-MEL-5 melanoma 36.4% | UACC-62 melanoma 75.1% | LOX IMVI melanoma 14% | SK-MEL-28 melanoma 85.6% | SK-MEL-2 melanoma 69%

Nc1c(C(=O)Nc2cccc3ccccc23)sc2nc3c(cc12)C(=O)CCC3
inactive: SNB-75 CNS 20.7% | SNB-19 CNS 55.3% | U251 CNS 15.2% | PC-3 prostate 22.6% | SK-MEL-5 melanoma 12.2% | UACC-62 melanoma 43.2% | LOX IMVI melanoma 29.7% | SK-MEL-28 melanoma 42.8% | SK-MEL-2 melanoma 35.5%
active: HT29 colon 8.98%
